Screening results deposited in PubChem BioAssay by National Center for Advancing Translational Sciences (NCATS).
Most compounds without a hit are left out; they make up all but 10% or so of the library.
HP1b chromo inh = blocks HP1-beta chromodomain binding to methylated histone tails | Potency, µM (top dose mostly 114 µM), usual class: inhibitors | 390,000 compounds, 0.56% hits | AlphaScreen HP1-beta / biotin-H3K9me3 peptide binding | P83916; further: nearly all actives have a fitted effect of over 70% in size
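Compound inhibition of the preformed complex between 50 nM HP1-beta and 50 nM biotinylated H3K9me3 peptide was read by AlphaScreen. Buffer was PBS pH 7.4 with 0.01% Tween-20. Incubations ran 30 min at room temperature, with 10 ug/mL donor/acceptor beads.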
JMJD2A Tudor = blocks the human JMJD2A Tudor domain; O75164; AlphaScreen JMJD2A-Tudor / H3K4me3 peptide binding; Potency, µM (doses to about 114 µM), actives largely listed as inhibitors; 390,000 compounds, 4.4% hits; AID 504339; further: nearly all actives have a fitted effect of over 50% in size
G9a block = G9a (human) methyltransferase inhibition. Q96KQ7. G9a H3K9 monomethylation, AlphaScreen, 2 h. Potency, µM (series often up to 102 µM), actives largely listed as inhibitors. 350,000 compounds, 8.8% hits. AID 504332; further: nearly all actives have a fitted effect of over 75% in size
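Enzyme 20 nM + cpd, 15 min RT; add b-H3K9 pep 500 nM / SAM 20 uM; 2 h RT; anti-H3K9me1 Ab 0.5 ug/mL + SA donor / anti-rabbit acceptor beads 20 ug/mL each, 10 min; AlphaScreen read.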
BAZ2B inh = blocks human BAZ2B. Q9UIF8. AlphaScreen BAZ2B-H3K14Ac peptide displacement. Potency, µM (highest dose often 114 µM), actives largely listed as inhibitors. 360,000 compounds, 4.4% hits. AID 504333; further: nearly all actives have a fitted effect of over 60% in size
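In this displacement format the biotinylated H3(5-23) peptide acetylated at Lys14 serves as ligand at 50 nM, with BAZ2B at 50 nM in PBS pH 7.4 containing 0.01% Tween-20. Donor and acceptor beads are 10 ug/mL final.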
GLS inh = inhibitors of human glutaminase (GLS); O94925; GLS enzymatic activity, qHTS titration; Potency, µM (titrated, usually from 45.5 µM), most hits filed as inhibitors; 410,000 compounds, 0.21% hits
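Read-out is an Amplex red fluorescence increase coupled through glutamate oxidase and HRP, measured before and after 30 min room-temperature incubation. hKGA is in 45 mM KH2PO4 (pH 8.2) with 0.02% Tween-20; glutamine added as 1mM solution.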
Of the large screens only hits and unclear results are named; the others gave an inactive call; ! = not confirmed by another sample. The call rests on the fitted dose curve; in most records, active means well fitted curve in the direction sought with a large enough effect; inconclusive means small, poorly fitted or top-dose-only effect, or another doubt; inactive means no such curve, though single readings can be large; an effect the other way counts as inactive or inconclusive.

CN(CC(=O)Nc1cccnc1)S(=O)(=O)c1ccccc1	G9a block inconclusive
N#C/C(=C\c1ccc(O)c(O)c1)C(=O)Nc1ccccc1	HP1b chromo inh inconclusive, JMJD2A Tudor inconclusive, G9a block 7.1µM, BAZ2B inh 13µM
CSc1ncc(Cl)c(C(=O)Nc2cccc3ccccc23)n1	none
CC(=O)NCc1ccc(S(=O)(=O)N/N=C/c2ccc(Br)cc2)cc1	G9a block inconclusive
Cc1cccc(NC(=O)CSC2=Nc3ccccc3C3=NC(CCC(=O)NCc4ccco4)C(=O)N23)c1 (configuration not stated)	G9a block inconclusive
CCCC(=O)N1CCN(C2=NS(=O)(=O)c3ccccc32)CC1	none
CC(C)C1Oc2ccccc2N(CC(=O)N(Cc2ccccn2)CC2CCCO2)C1=O (configuration not stated)	none
CN(C)CCCNCC(=O)NN(c1ccccc1)c1ccccc1	JMJD2A Tudor 0.79µM, BAZ2B inh 32µM
COc1cc(NCc2ccccc2O)c2ncccc2c1	BAZ2B inh inconclusive
Cc1ccc(/C=C/C(=O)Nc2cc(S(N)(=O)=O)ccc2O)cc1	HP1b chromo inh inconclusive, G9a block 8.9µM
COc1cc(C=O)ccc1OCCSc1ccc(Cl)cc1	none
CC(=O)c1ccc(NC(=O)Cc2cccs2)cc1	JMJD2A Tudor inconclusive, G9a block inconclusive, BAZ2B inh 50µM
Cn1cc(P(=S)(N2CCOCC2)N2CCOCC2)cc1P(=O)(N1CCOCC1)N1CCOCC1	HP1b chromo inh inconclusive, JMJD2A Tudor inconclusive, G9a block 10µM
CC(C)Nc1nc(NC(N)=S)nc(NC(C)(C)C)n1	G9a block 8.9µM
COc1cccc(N2CCN(C(=O)c3cc(-c4ccc(F)cc4)[nH]c3C)CC2)c1	HP1b chromo inh inconclusive, JMJD2A Tudor inconclusive, G9a block inconclusive
Cc1ccc(N2C(=N)/C(=C3/Nc4ccccc4S3)C(c3ccccc3)C2=O)cc1 (configuration not stated)	JMJD2A Tudor inconclusive, G9a block 35.5µM
Cc1nc2ccccc2c(=O)n1NCc1cccs1	G9a block inconclusive
O=C(O)CC(NC(=O)C1c2ccccc2Oc2ccccc21)c1ccc(Cl)cc1 (configuration not stated)	G9a block 11µM
Cc1ccc(OC(=O)c2ccncc2)c(C)c1	none
COc1ccccc1OCCNC(=O)Cc1ccc(Cl)c(Cl)c1	none
CCOc1cc(/C=C2\C(=O)ON=C2C)ccc1OCc1ccccc1	G9a block 12.6µM
O=C(CSc1nncs1)N1CCN(C(=O)c2ccco2)CC1	G9a block inconclusive
CCN(CC)CCN(Cc1cc2cc(C)c(C)cc2[nH]c1=O)C(=S)NCc1ccco1	none (no result: G9a block)
Cc1cccc(-n2c(O)c(C=Nc3ccccc3-c3n[nH]c(=S)[nH]c3=O)c3ccccc3c2=O)n1	JMJD2A Tudor inconclusive, G9a block 40µM
NC(=S)N/N=C1\CC(n2nnn(-c3cccc(Cl)c3)c2=S)C2COC1O2 (configuration not stated)	JMJD2A Tudor inconclusive, G9a block 40µM, BAZ2B inh inconclusive, GLS inh inconclusive
COc1ccc(NC(=O)/C(Cl)=C(/Cl)S(=O)Cc2ccccc2Cl)cn1 (configuration not stated)	G9a block 10µM, GLS inh inconclusive
Cc1ccc(S(=O)(=O)N(C)/N=C/c2ccc(C(=O)O)cc2)cc1	G9a block 45µM
CC(C)Oc1ccccc1C1C=C(C(=O)O)Nc2ncnn21 (configuration not stated)	G9a block 14.1µM, BAZ2B inh inconclusive
O=C(O)c1ccc(-c2ccccn2)s1	G9a block inconclusive
CCOC(=O)C1CCN(CC(=O)N2C(C)CCCC2C)CC1 (configuration not stated)	HP1b chromo inh 45µM, JMJD2A Tudor 5µM, G9a block 8.9µM, BAZ2B inh 50µM
Cn1nnc(NC(=S)NC(=O)Cc2ccccc2)n1	HP1b chromo inh 79µM, JMJD2A Tudor 22µM, G9a block 2.8µM, BAZ2B inh 35µM
Cc1cc(NS(=O)(=O)c2ccc(NC(=S)NC(=O)c3cccc(S(=O)(=O)N(C)C)c3)cc2)no1	G9a block 35µM
CC(C)(C)NS(=O)(=O)c1ccc2[nH]c3c(c2c1)CCCCC3	HP1b chromo inh inconclusive, JMJD2A Tudor inconclusive, G9a block 71µM, BAZ2B inh 45µM
NS(=O)(=O)c1ccc(CCNC(c2ccccc2)c2ccccc2)cc1	none
CCc1ccc(Nc2n[n+](-c3ccccc3)c(-c3ccc(N(CC)CC)cc3)s2)cc1	HP1b chromo inh inconclusive, JMJD2A Tudor 40µM, G9a block 13µM, BAZ2B inh 40µM
O=C(O)CCc1ccc(-c2ccc(Cl)cc2)n1-c1cccc(C(F)(F)F)c1	JMJD2A Tudor inconclusive, G9a block 15.8µM, BAZ2B inh 35.5µM
COc1cc(C2C=C(C(=O)O)Nc3ncnn32)ccc1O (configuration not stated)	JMJD2A Tudor 79.4µM, G9a block 12.6µM
COc1ccc(N2C(=O)c3cccc4c(N(C)CCO)ccc(c34)C2=O)cc1	none
COc1ccccc1/C(C)=N/NC(=O)c1nnn(-c2nonc2N)c1C(C)C	JMJD2A Tudor 20µM, GLS inh inconclusive
CCOC(=O)c1c(Nc2ccccc2OCCOC)n[nH]c1C	none
CCC(=NCc1ccc(Cl)c(Cl)c1)c1nc(-c2ccco2)oc1O	HP1b chromo inh inconclusive, JMJD2A Tudor inconclusive, G9a block 45µM, BAZ2B inh 13µM
O=C(Nn1cnnc1)c1ccncc1	G9a block inconclusive
CCOC(=O)C(NC(=O)c1ccc(OC)cc1)(Nc1cc(C)on1)C(F)(F)F (configuration not stated)	none
CCc1nc2ccc(C(=O)N3CCN(C(=O)c4ccco4)CC3)cn2c1N(CCC(C)C)CCN(C)C	none (no result: HP1b chromo inh, JMJD2A Tudor, G9a block, BAZ2B inh)
COc1ccc(-c2noc(CN3CCN(c4ccccc4OC)CC3)n2)cc1OC	none
CCCCNC(=O)/C(=C/c1ccccc1)NC(C)=O	none
Cc1ccccc1CS(=O)(=O)CCC(=O)NCCCN1CCOCC1	none
Cc1cccc(S(=O)(=O)N/N=c2\sc3ccccc3n2C)c1	G9a block inconclusive
Cn1c(CN2CCN(CC#N)CC2)c(C#N)c2ccccc21	G9a block 45µM
COc1ccc(N2CCN(CC(O)COc3ccc(C)c(C)c3)CC2)cc1 (configuration not stated)	HP1b chromo inh inconclusive, JMJD2A Tudor 56µM, G9a block 32µM, BAZ2B inh 45µM
CC1=NN(C(=O)c2ccccc2F)C(O)(c2ccc(Cl)cc2)C1 (configuration not stated)	BAZ2B inh 50µM
CCOc1ccccc1NC(=O)CSc1nc2ccccc2c2nc(CCn3cncc3C)nn12	G9a block inconclusive, BAZ2B inh 56µM
Cc1ccccc1OCC(=O)NCC(=O)OCC(=O)c1ccc(F)cc1	none (no result: G9a block, BAZ2B inh, GLS inh)
O=S(=O)(c1ccccc1)C(/C=N\O)/C=C/c1ccccc1 (configuration not stated)	JMJD2A Tudor inconclusive, G9a block 7.9µM
CCN1CCN(C(=O)c2cc3c(=O)n4ccccc4nc3s2)CC1	none
CCOC(=O)c1c(C)oc2c1c1c(c3ccccc32)OCN(Cc2cccnc2)C1	JMJD2A Tudor inconclusive, G9a block inconclusive, BAZ2B inh inconclusive
Cc1ccc(S(=O)(=O)NNC(=O)c2cnn(-c3ccc(Cl)cc3)c2C(F)(F)F)cc1	G9a block 56.2µM, GLS inh inconclusive
COc1ccc(C2c3[nH]c4ccccc4c3CCN2C(=O)c2ccccc2C(C)=O)c(F)c1 (configuration not stated)	JMJD2A Tudor inconclusive (no result: G9a block)
CCOP(=O)(OCC)C(NC(=O)Nc1ccc(C)c(Cl)c1)c1ccccc1 (configuration not stated)	none
COc1ccc(-c2nc(CS(=O)(=O)CC(=O)Nc3cccc(C(C)=O)c3)c(C)o2)cc1	G9a block 20µM
COc1ccc(-c2nc(SC)n(C)c(=O)c2C#N)cc1OC	none
